Compound activity: PubChem BioAssay, The Scripps Research Institute Molecular Screening Center
FBW7 activator: FBW7 E3 ligase activators, primary screen, biochemical, AlphaScreen, human | F-box/WD repeat-containing protein 7 (Homo sapiens), Q969H0 | AlphaScreen FBW7–phospho-cyclin E peptide binding, activator screen | normalized activity (activation), % at 26.1 µM | 0.13% of 650,000 active | AID 1259310, 2017; in the data active = normalized activity above about 1.9%;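 note: purified mutant Fbw7 with reduced substrate affinity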
TEAD-YAP block: TEAD-YAP interaction inhibition, primary screen, TEAD-YAP interaction inhibitor project, luminescence, HEK-TIYL cells; TEAD-Gal4/YAP UAS-luciferase luminescence; inhibition, % at 9.12 µM; 1.4% of 640,000 active; AID 1259422, 2018; in the data active = inhibition above about 32%;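 note: 0% = median of test compound wells and 100% = reference inhibitor wells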
GPR151 activ: activators of human GPR151, primary screen, cell-based, PathHunter beta-arrestin, luminescence; G-protein coupled receptor 151 (Homo sapiens), Q8TDV0; PathHunter beta-arrestin GPR151 cells; activation, % at 11.2 µM; 1% of 650,000 active; in the data active = activation above about 4.9%;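 note: 0% = median of compound wells and 100% = cells with positive control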
MITF inh: MITF inhibitors, primary screen, biochemical, AlphaScreen, human; inhibition, % at 2.6 µM; 0.91% of 650,000 active; AlphaScreen MITF homodimerization, bead proximity signal; AID 1259374, 2018; in the data active = inhibition above about 50%;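 note: 0% = vehicle wells with protein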
Target sequence (O75030 whole entry, looked up): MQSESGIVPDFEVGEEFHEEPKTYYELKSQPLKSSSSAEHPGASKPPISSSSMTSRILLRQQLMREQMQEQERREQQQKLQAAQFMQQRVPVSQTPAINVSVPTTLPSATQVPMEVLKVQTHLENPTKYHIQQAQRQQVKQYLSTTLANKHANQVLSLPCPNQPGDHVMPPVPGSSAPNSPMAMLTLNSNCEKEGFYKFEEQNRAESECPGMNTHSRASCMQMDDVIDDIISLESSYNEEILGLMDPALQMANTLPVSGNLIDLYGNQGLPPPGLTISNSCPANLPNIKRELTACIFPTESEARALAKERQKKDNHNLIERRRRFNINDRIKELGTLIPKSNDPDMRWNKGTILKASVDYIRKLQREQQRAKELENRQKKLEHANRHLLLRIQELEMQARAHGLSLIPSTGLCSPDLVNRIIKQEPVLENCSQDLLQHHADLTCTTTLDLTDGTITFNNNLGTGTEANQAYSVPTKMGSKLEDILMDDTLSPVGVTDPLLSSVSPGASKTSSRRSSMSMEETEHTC
The depositor's hits bear a star. A selection: hits, their analogues and other compounds. The true share with any hit is near 3.5%.

SMILES	FBW7 activator	TEAD-YAP block	GPR151 activ	MITF inh
C=CCOC(NC(=O)c1ccccc1)C(Cl)(Cl)Cl (configuration not stated)	0	0	2	3
Cc1ccc(-n2c(/C=C/c3ccccc3Br)nc3ccccc3c2=O)cc1	0	51*	0	-8
CCN(CC)c1ccc(C2C(C#N)=C(N)Oc3n[nH]c(COC)c32)cc1 (configuration not stated)	0	8	-1	1
COc1ccc(CN2CCNCC2)cc1Br	0	19	-1	10
COc1cc(/C=C2\C(=O)NC(=O)N(c3ccc([N+](=O)[O-])cc3)C2=O)ccc1OCC(=O)O	0	12	0	9
CCN(CC)c1ccc(N=Cc2c(O)[nH]c(=O)[nH]c2=O)cc1	0	15	-1	66*
Cc1cc(-n2c(/C=C/c3cccc(O)c3)nc3ccccc3c2=O)ccc1Br	0	3	0	-3
C[C@]12CC[C@H](O)C[C@H]1CC[C@@H]1[C@@H]2CC[C@]2(C)[C@@H](C3=CC(=O)OC3)[C@@H](O)C[C@]12O	0	95*	-1	22
C=CCOC(=O)C1C2NC(=S)NC1(C)Oc1ccccc12 (configuration not stated)	0	36*	0	0
COc1ccc(C2SCC(=O)Nc3c2c(-c2ccccc2)nn3-c2ccccc2)cc1OC (configuration not stated)	1	52*	0	19
CC(=O)NC1C(OC2OC(CC(O)C3OC(n4ccc(=O)[nH]c4=O)C(O)C3O)C(O)C(O)C2NC(=O)/C=C\CCCCCCCCCC(C)C)OC(CO)C(O)C1O (configuration not stated)	0	64*	0	-3
CCOC(=O)C1C2NC(=S)N(c3ccc(Cl)cc3)C1(C)Oc1ccc(Br)cc12 (configuration not stated)	0	54*	1	19
O=c1c2ccccc2nc(/C=C/c2ccc([N+](=O)[O-])o2)n1-c1cccc(O)c1	0	34*	0	3
N#CC(C#N)=NNc1ccc(-c2ccccc2)cc1	0	44*	1	1
CCN(CC)P1(=S)C(N(C)C)=Nc2ccc(C)cc21 (configuration not stated)	0	2	0	1
O=C(O)COc1ccccc1/C=C1\C(=O)NC(=O)N(c2ccc(O)cc2)C1=O	0	6	0	75*
COc1ccc(N2CCN(Cc3ccccc3[N+](=O)[O-])CC2)cc1	0	-11	-1	57*
CCOC(=O)C1(c2ccccc2)CCN(Cc2ccc(O)c(C(=O)OC)c2)CC1	0	35*	0	7
CC1=CC(=O)NP(=O)(Oc2ccc3ccccc3c2)N1 (configuration not stated)	1.9*	11	0	-1
C[C@@H]1C[C@@H]([C@H](O)CC2CC(=O)NC(=O)C2)C(=O)[C@@H](C)C1	0	98*	-3	-9
CO[C@@H]1C[C@@H](C[C@H]2CC[C@H](C)[C@H]([C@@H](C)C(=O)O)O2)O[C@]2(O[C@](C)([C@H]3CC[C@@](C)([C@@H]4O[C@@H]([C@H]5O[C@@](O)(CO)[C@H](C)C[C@@H]5C)C[C@@H]4C)O3)C[C@H]2C)[C@@H]1C	0	77*	-3	12
Cc1ccc(-n2c(/C=C/c3cccc(O)c3)nc3ccccc3c2=O)cc1	0	14	-2	-6
N#CCCn1cc(C(=O)n2nnc3ccccc32)c(-c2ccccc2)n1	0	-5	0	11
COC(=O)c1cn(CCCOc2ccccc2OC)c2ccccc12	0	0	0	16
C[C@H]1OC(O[C@H]2[C@@H](O)CC(O[C@H]3[C@@H](O)C[C@H](O[C@H]4CC[C@]5(C)C6CC[C@]7(C)[C@@H](C8=CC(=O)OC8)[C@@H](O)C[C@]7(O)[C@@H]6CC[C@@H]5C4)O[C@@H]3C)O[C@@H]2C)C[C@H](O)C1O (some centres not stated)	0	78*	3	11
SMILES	FBW7 activator	TEAD-YAP block	GPR151 activ	MITF inh
COC(=O)C1(C#N)CC2c3ccccc3C1c1ccccc12 (configuration not stated)	0	3	3	-1
Cc1ccc(-n2c(/C=C/c3ccc(F)cc3)nc3ccc(Br)cc3c2=O)cc1	0	-3	-2	3
Cc1c2oc3c(C)ccc(C(=O)N[C@@H]4C(=O)N[C@H](C(C)C)C(=O)N5CCC[C@H]5C(=O)N(C)CC(=O)N(C)[C@@H](C(C)C)C(=O)O[C@@H]4C)c3nc-2c(C(=O)N[C@@H]2C(=O)N[C@H](C(C)C)C(=O)N3CC(=O)C[C@H]3C(=O)N(C)CC(=O)N(C)[C@@H](C(C)C)C(=O)O[C@@H]2C)c(N)c1=O	0	95*	-1	4
CN(C)C(=S)SSC(=S)N(C)C	0	34*	1	-12
COc1ccc(CN2CCN(c3ccc(F)cc3)CC2)c(OC)c1	0	1	-1	23
COc1ccc(O)c(CN2CCN(Cc3cccc(C)c3)CC2)c1	0	-4	0	72*
COc1ccc(CCNC2C3CC4CC(C3)CC2C4)cc1OC (configuration not stated)	0	8	1	4
CCOC(=O)C1=C(NC(=S)NC(=O)c2ccccc2)c2ccccc2CC12CCCC2	0	41*	0	17
COc1ccc(/C=C2\CCCc3c(-c4ccccc4)cc(-c4ccccc4)[n+](C)c32)cc1	0	92*	1	-3
COc1cc(C=C2C(=O)N(C)C(=S)N(C)C2=O)ccc1O	0	2	-2	23
CCN(CC)C(C)C(=O)c1ccccc1 (configuration not stated)	0	-3	0	-6
CC(C)CCn1c(=O)c(C(=O)Nc2ccccc2C(N)=O)c(O)c2ccccc21	0	-6	-1	0
NC(=O)C1CCN(/C=C2\C(=O)NC(=O)N(Cc3ccco3)C2=O)CC1	0	12	-1	58*
O=c1[nH]c(=O)n(Cc2ccccc2Cl)c(O)c1/C=C1\C=CC=N1	0	52*	1	17
O=C1NC(=S)N(c2ccccc2)C(=O)/C1=C/c1ccco1	-1	9	3	66*
O=C1C=CC(=O)c2c(O)cccc21	0	2	0	108*
Cn1ccnc1C1(O)CC2CCC(C1)N2CC(=O)NC(C)(C)C (configuration not stated)	0	14	0	-1
COc1cc(Br)c(CN2CCN(CCO)CC2)cc1OC	0	-5	-1	16
CCOc1ccccc1CN1CCN(C(C)C)CC1CCO (configuration not stated)	0	-5	1	-6
COc1cccc(CN2CCN(c3ccc([N+](=O)[O-])cc3)CC2)c1	0	4	4	40
O=C1NC(=O)N(Cc2ccco2)C(=O)/C1=C\c1cn(Cc2ccccc2)c2ccccc12	0	0	0	28
CN(C)[C@@H]1C(=O)C(C(N)=O)=C(O)[C@@]2(O)C(=O)C3=C(O)c4c(O)cccc4[C@@](C)(O)[C@H]3C[C@@H]12	0	-16	0	11
